The text below walks through data of PubChem BioAssay (NCATS).

Several values for one entry are separate records, joined by “and”; a condition that tells them apart may be missing. Identical values can stand only once. Results filed as inconclusive are left out. Activity calls are given as the source filed them. Unless noted, the call rests on the fitted dose curve; in most records, active means well fitted curve in the direction sought with a large enough effect; inconclusive means small, poorly fitted or top-dose-only effect, or another doubt; inactive means no such curve, though single readings can be large; an effect the other way counts as inactive or inconclusive. Bounds are passed on as bounds.

A short description of test [1]: Cell Viability - Jurkat (AID 426;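 active means dose-dependent loss of cell ATP signal giving a full or clear fitted curve, ranked by lower potency value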; further: potency means the concentration at half of the fitted maximal effect). The conditions noted are these: qHTS. The method in brief: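 Jurkat (clone E6-1, human T-cell leukemia) cells, 5000/well in complete medium, were exposed to compound for 40 hr at 37 °C. Viability was read as intracellular ATP by CellTiter-Glo luminescence; AC50 came from Hill fits of concentration-response data.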
Test [2] in a line: Cell Viability - Hek293 (AID 427;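 active means compounds whose dose-response curve shows a full or clear partial loss of cell viability, called from curve shape rather than a numeric limit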;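 further: potency means the concentration at half of the fitted maximal effect; cells exposed to compound for 40 hours at 37 °C before reading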). The conditions noted are these: qHTS. The method in brief:
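HEK293 cells in complete medium were exposed to compound for 40 hr at 37 °C, then cellular ATP was read by CellTiter-Glo luminescence. Data were normalized to DMSO (basal) and 100 uM tamoxifen (100% inhibition), and AC50 came from Hill fits.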
Background: Quantitative high-throughput screening tests each substance at several concentrations.

Test [3] can be described thus: Cell Viability - SH-SY5Y (AID 544).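 Further: 0% = DMSO alone and -100% = 100 µM tamoxifen; nearly all actives have a fitted effect of over 55% in size.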 The conditions noted are these: SH-SY5Y neuroblastoma cell viability; viability change, negative = cytotoxic: at 92.2 µM (top of the series). The gist of the method:
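Human neuroblastoma SH-SY5Y cells (1500/well) in complete medium were exposed to compounds for 40 hr at 37 °C; intracellular ATP was then quantified by CellTiter-Glo luminescence after 20 min at room temperature. AC50 came from Hill-equation concentration-response fits.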

Test [4] can be described thus: Cell Viability - Mesenchymal (AID 546).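 Further: cells exposed to compound for 40 hours before reading; 0% = DMSO only and -100% = 100 µM tamoxifen.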 The conditions noted are these: mesenchymal cells viability, qHTS; series mostly up to 91.7 µM. The method in brief: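 Normal human renal glomerulus-derived kidney mesenchymal cells, 1000 per well in complete medium, were treated with compounds for 40 hr at 37 °C. Viability was read as intracellular ATP by CellTiter-Glo luminescence; AC50 values came from Hill-equation fits of qHTS concentration-response data.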

Test [5] addresses Cytochrome P450 3A4 (Homo sapiens) (UniProt P08684). Kind of test: qHTS Assay for Inhibitors and Substrates of Cytochrome P450 3A4 (AID 884). Further: on the % scale 0 is the no-effect control and ±100 the full control effect; nearly all actives have a fitted effect of over 50% in size. The settings on record: recombinant CYP3A4, Luciferin-PPXE luminescence; series mostly up to 57.1 µM. The gist of the method: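 20 nM human CYP3A4 with 25 uM Luciferin-PPXE (at KM) in 200 mM KPO4, preincubated 10 min with compound; NADPH regeneration started a 60 min RT reaction. Luciferin detected by luminescence, normalized to 57 uM ketoconazole as full inhibition.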

Test [6] in a line: MultiTox-Fluor Cytotoxicity Assay - LYMP1-002 - Dead Cells (AID 960).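 Further: 0% = DMSO and 100% = tetraoctylammonium bromide; nearly all actives have a fitted effect of over 60% in size.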 The conditions noted are these: LYMP1-002 lymphoblastoid cells, dead-cell protease fluorescence; series mostly up to 46.1 µM. The gist of the method: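 Human lymphoblastoid cells (LYMP1-002), 2500/well in complete medium, were exposed to compounds for 16 hr at 37 C. Dead-cell protease activity was read as bis-AAF-R110 fluorescence (Ex/Em 485/520), normalized to DMSO and 15 uM tetraoctylammonium bromide; AC50 from Hill fits.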

A short description of test [7]: Cell Viability - LYMP2-005 (AID 967).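 Further: plate controls were DMSO only for no effect and 92 µM tetraoctylammonium bromide control for full effect.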 The conditions noted are these: LYMP2-005 lymphoblastoid cell viability; series mostly up to 92.2 µM. The method in brief:
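LYMP2-005 human lymphoblastoid cells (2500/well) were treated with compounds for 24 h at 37 C. Intracellular ATP was then measured by CellTiter-Glo luminescence after 30 min at room temperature. AC50 values came from Hill-equation fits of qHTS concentration-response data.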

Test [8] is described as follows: Cell Viability - LYMP2-019 (AID 973).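 Further: 0% = DMSO alone and full effect = 92 µM tetraoctylammonium bromide; nearly all actives have a fitted effect of over 55% in size.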 The settings on record: LYMP2-019 lymphoblastoid cell line viability; series mostly up to 92.2 µM. The method in brief: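 Human lymphoblastoid cells were seeded at 2500 cells/well, preincubated 5 hr at 37 C, then exposed to compounds for 24 hr at 37 C in complete medium. Intracellular ATP was measured by CellTiter-Glo luminescence; AC50 from Hill fits.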

The nature of test [9]: Cell Viability - LYMP2-010 (AID 981). Further: on the % scale 0 is the no-effect control and ±100 the full control effect; nearly all actives have a fitted effect of over 55% in size. The settings on record: LYMP2-010 lymphoblastoid cell viability, qHTS; series mostly up to 92.2 µM. The gist of the method: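 Human lymphoblastoid LYMP2-010 cells (2500/well) were preincubated 5 hr at 37 C, then exposed to compounds for 24 hr at 37 C in complete medium. Intracellular ATP was measured by CellTiter-Glo luminescence after 30 min at room temperature; AC50 from Hill-fitted concentration-response.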

A short description of test [10]: Cell Viability - LYMP2-024 (AID 988).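 Further: plate controls were DMSO only for no effect and 92 µM tetraoctylammonium bromide for full effect; nearly all actives have a fitted effect of over 60% in size.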 The settings on record: LYMP2-024 lymphoblastoid cell viability; series mostly up to 92.2 µM. The gist of the method: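 Human lymphoblastoid cells (2500/well) in complete medium were preincubated 5 hr at 37 C, then exposed to compounds for 24 hr at 37 C. Intracellular ATP was read by CellTiter-Glo luminescence; AC50 from Hill-equation fits of concentration-response data.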

A short description of test [11]: Cell Viability - LYMP2-026 (AID 989). Further: on the % scale 0 is the no-effect control and ±100 the full control effect; nearly all actives have a fitted effect of over 50% in size. The conditions noted are these: LYMP2-026 lymphoblastoid cell viability, qHTS; series mostly up to 92.2 µM. The method in brief:
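Human lymphoblastoid cells (2500/well) in complete medium were preincubated 5 hr at 37 C, then exposed to compounds for 24 hr at 37 C. Cellular ATP was read by CellTiter-Glo luminescence; AC50 from Hill-equation fits of concentration-response data.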

Test [12] is described as follows: Cell Viability - LYMP1-002 - Assay at 40 hr (AID 994).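 Further: 0% = DMSO only and full inhibition = 92 µM tetraoctylammonium bromide; nearly all actives have a fitted effect of over 60% in size.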 The conditions noted are these: LYMP1-002 lymphoblastoid cell viability; series mostly up to 92.2 µM. The method in brief:
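Human lymphoblastoid cells, 2500/well in complete medium, were preincubated 5 hr at 37 C, then exposed to compounds for 40 hr at 37 C. Intracellular ATP was read by CellTiter-Glo luminescence after 30 min at room temperature; AC50 from Hill-equation fits.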

Test [13] concerns the target Peroxisome proliferator-activated receptor gamma (Homo sapiens) (UniProt P37231). Kind of test: qHTS assay for small molecule agonists of peroxisome proliferator-activated receptor gamma signaling (AID 588536; active means well fitted curve in the direction sought with a large enough effect in the signal ratio, with a control signal flat, not every such curve was filed as active; the % refers to the signal ratio;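 further: 0% = DMSO basal wells and 100% = rosiglitazone at 2 µM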). The conditions noted are these: HEK293 PPARg-UAS-bla, beta-lactamase ratio, 16 h, percent of rosiglitazone response, DMSO as zero; series mostly up to 76.7 µM. The method in brief: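 GeneBLAzer PPAR-gamma-UAS-bla HEK293 cells in 1% charcoal/dextran-treated FBS medium were treated 16 h at 37 C with compounds. Beta-lactamase activity was read by CCF4 ratio (460/530 nm). Response was normalized to 2 uM rosiglitazone (100%) and DMSO, then Hill-fitted for EC50 and efficacy.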

A short description of test [14]: qHTS assay for small molecule agonists of retinoid X receptor alpha signaling (AID 588544; calls by dose curve). The settings on record: HEK293T RXRa-UAS-bla, beta-lactamase reporter, 18 h; 530 nm emission.
Test [15] addresses Retinoic acid receptor RXR-alpha (Homo sapiens) (UniProt P19793). Described as above. The conditions noted are these: HEK293T RXRa-UAS-bla, beta-lactamase reporter, 18 h; series mostly up to 76.7 µM.
The target in test [16] is Thyroid hormone receptor beta (Homo sapiens) (UniProt P10828). Kind of test: qHTS assay for small molecule agonists of thyroid hormone receptor beta signaling (AID 588545; calls by dose curve;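 further: 0% = DMSO only and 100% = 10 nM T3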). The settings on record: TR-UAS-bla GripTite HEK 293, beta-lactamase ratio, agonist mode, 18 h; series mostly up to 76.7 µM. The gist of the method: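 TR-UAS-bla GripTite HEK 293 cells (2500/well, medium with 2% charcoal/dextran FBS) were treated in agonist mode for 18 h at 37 C, titrated. Beta-lactamase was read by CCF4 ratio after 2 h; normalized to 10 nM T3 (100%) and DMSO, Hill-fitted for EC50 and efficacy.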

Test [17] in a line: qHTS assay for small molecule antagonists of retinoid X receptor alpha signaling (AID 588546).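 Further: cells stimulated with 9-cis-retinoic acid as agonist; on the % scale 0 is the no-effect control and ±100 the full control effect.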 The conditions noted are these: HEK293T RXRa-UAS-bla, beta-lactamase ratio, antagonist mode; measured here: W530 green channel, cytotoxicity proxy. The method in brief: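 Beta-lactamase reporter inhibition, read as CCF4 fluorescence ratio (ex 405, em 460/530 nm) after 2 h at RT. HEK293T UAS-bla cells, 2500/well, were stimulated with 9-cis-RA at 500 or 100 nM final alongside test compound for 18 h at 37 C.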

The target in test [18] is Tumor necrosis factor (Homo sapiens) (UniProt P01375). Kind of test: qHTS assay to identify small molecules that stimulate Tumor Necrosis Factor-alpha (TNF-alpha) secretion (AID 651757; active means well fitted curve in the direction sought with a large enough effect in the signal ratio; the % refers to the signal ratio; further: 0% is about no effect). The settings on record: Human cells, HTRF 665/615 ratio; series mostly up to 92.2 µM. The gist of the method: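 THP-1 cells were exposed to compounds for 17 hrs at 37 C, after which secreted TNF-alpha was measured by homogeneous HTRF (TR-FRET) using cryptate- and XL665-labeled anti-TNF-alpha antibodies, read after 3 hr at room temperature.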

In test [19] the target is Nuclear receptor subfamily 1 group I member 2 (Rattus norvegicus) (UniProt Q9R1A7). Kind of test: qHTS assay for small molecule activators of the rat pregnane X receptor (rPXR) signaling pathway (AID 651751; call rule not given here; further: 0% is about no effect). The settings on record: rPXR reporter cells, luciferase (One-Glo), 24 h.
Test [20] is described as follows: qHTS assay for small molecule antagonists of the retinoid-related orphan receptor gamma (ROR-gamma) signaling pathway - cell viability counter screen (AID 720652; active means well fitted curve in the direction sought with a large enough effect in the repeat runs; an effect the other way counts as inactive or inconclusive;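 further: CHO reporter cells with doxycycline-induced ROR-gamma expression; compound exposure lasted 16 hr before ATP read; on the % scale 0 is the no-effect control and ±100 the full control effect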). The conditions noted are these: RORgamma reporter cell line viability counter screen; series mostly up to 92.2 µM. The method in brief: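 Counter screen in CHO cells carrying TET-inducible ROR-gamma and an ROR response element-luciferase reporter; cells plated 5 hr, compound pinned, doxycycline added, then 16 hr at 37 C. Viability read as intracellular ATP by CellTiter-Glo luminescence.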

Retinoic acid receptor RXR-alpha (Homo sapiens), sequence (P19793 whole entry, looked up): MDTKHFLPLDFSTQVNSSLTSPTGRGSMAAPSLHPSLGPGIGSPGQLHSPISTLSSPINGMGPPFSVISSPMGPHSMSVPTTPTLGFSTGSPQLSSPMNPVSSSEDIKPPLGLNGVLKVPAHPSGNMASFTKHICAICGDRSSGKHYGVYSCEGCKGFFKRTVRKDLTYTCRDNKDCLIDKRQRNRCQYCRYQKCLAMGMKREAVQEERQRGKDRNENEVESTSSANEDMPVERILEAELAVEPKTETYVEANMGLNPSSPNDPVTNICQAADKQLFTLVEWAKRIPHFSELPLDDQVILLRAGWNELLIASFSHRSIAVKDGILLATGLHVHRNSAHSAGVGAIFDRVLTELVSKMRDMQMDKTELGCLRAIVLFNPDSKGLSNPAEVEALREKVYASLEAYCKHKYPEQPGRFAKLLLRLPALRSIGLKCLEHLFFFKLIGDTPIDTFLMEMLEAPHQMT
Thyroid hormone receptor beta (Homo sapiens), sequence (P10828 whole entry, looked up): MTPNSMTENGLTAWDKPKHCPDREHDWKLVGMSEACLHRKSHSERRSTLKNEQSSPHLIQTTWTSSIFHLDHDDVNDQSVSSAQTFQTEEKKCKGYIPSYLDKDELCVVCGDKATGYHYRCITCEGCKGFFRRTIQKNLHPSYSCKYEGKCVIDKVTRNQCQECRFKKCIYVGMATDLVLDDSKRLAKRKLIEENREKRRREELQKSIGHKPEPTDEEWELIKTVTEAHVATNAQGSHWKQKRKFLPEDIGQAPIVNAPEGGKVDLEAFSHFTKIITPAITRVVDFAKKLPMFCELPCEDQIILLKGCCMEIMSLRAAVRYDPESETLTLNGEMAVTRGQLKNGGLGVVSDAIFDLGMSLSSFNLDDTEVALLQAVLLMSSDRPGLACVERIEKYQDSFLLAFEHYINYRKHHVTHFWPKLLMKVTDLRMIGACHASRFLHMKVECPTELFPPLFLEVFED
Cytochrome P450 3A4 (Homo sapiens), sequence (P08684 whole entry, looked up): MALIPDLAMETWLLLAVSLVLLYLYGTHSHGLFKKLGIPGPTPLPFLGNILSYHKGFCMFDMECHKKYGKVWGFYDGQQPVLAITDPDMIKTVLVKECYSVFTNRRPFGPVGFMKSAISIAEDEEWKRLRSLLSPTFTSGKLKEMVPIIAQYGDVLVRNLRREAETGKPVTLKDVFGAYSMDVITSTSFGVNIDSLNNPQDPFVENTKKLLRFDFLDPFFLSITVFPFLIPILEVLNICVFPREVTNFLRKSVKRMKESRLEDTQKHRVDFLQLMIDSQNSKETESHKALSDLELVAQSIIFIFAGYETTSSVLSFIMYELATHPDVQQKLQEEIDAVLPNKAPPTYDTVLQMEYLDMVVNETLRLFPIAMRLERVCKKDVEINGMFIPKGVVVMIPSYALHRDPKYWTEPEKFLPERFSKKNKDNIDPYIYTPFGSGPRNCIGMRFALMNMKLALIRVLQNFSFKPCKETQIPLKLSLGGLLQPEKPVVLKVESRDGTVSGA
Nuclear receptor subfamily 1 group I member 2 (Rattus norvegicus), sequence (Q9R1A7 whole entry, looked up): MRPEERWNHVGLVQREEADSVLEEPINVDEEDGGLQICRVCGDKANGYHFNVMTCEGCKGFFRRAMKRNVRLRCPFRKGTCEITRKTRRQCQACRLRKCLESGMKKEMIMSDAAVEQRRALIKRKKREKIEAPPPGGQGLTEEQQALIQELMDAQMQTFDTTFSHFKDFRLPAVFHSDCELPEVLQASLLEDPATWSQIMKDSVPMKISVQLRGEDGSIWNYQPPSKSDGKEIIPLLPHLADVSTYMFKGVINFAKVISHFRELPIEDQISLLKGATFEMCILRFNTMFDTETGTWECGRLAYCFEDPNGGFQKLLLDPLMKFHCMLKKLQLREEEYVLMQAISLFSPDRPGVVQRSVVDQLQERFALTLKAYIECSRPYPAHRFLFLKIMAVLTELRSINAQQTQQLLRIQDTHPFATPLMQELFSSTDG
Peroxisome proliferator-activated receptor gamma (Homo sapiens), sequence (P37231 whole entry, looked up): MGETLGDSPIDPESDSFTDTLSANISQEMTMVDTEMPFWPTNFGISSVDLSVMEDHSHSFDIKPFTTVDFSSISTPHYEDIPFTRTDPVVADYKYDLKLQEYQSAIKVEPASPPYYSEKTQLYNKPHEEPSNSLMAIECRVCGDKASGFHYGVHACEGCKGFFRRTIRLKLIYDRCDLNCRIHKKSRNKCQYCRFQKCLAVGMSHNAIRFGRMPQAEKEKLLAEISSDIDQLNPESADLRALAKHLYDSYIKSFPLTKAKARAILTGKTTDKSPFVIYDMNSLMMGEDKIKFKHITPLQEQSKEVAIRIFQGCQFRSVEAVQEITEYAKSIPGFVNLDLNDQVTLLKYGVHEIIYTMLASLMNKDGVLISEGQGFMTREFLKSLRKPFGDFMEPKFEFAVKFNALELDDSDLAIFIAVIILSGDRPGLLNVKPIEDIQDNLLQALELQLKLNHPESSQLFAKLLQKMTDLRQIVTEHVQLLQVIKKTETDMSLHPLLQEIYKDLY
Tumor necrosis factor (Homo sapiens), sequence (P01375 whole entry, looked up): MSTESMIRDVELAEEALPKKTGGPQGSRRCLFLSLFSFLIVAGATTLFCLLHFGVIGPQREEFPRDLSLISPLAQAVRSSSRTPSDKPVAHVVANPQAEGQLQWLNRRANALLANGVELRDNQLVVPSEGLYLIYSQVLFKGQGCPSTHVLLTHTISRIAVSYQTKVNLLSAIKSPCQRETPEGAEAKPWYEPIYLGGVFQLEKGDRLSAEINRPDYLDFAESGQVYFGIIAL

`Cc1cccc(C)c1N`: the Potency in test [1] and in [2] was > 92 µM (inactive) throughout. Also, the Potency result in [3], in test [4], in test [5], in test [6], in test [7] and in test [8] was “inactive” each time. Further, the Potency result in [9], in test [10], in test [11], in test [12] and in [16] was “inactive” in each case. Besides, the result in test [13], in test [15] and in test [18] was inactive. Besides, the max response in [14] was -2.21%; in [17], -4.18%; in test [19] it was 0.51% (inactive).
As to `O=[N+]([O-])c1cccc(O)c1`, the Potency in test [1] and in [2] was > 92 µM (inactive) throughout. The Potency result in test [3], in [4], in test [5], in test [6], in [7] and in test [8] was “inactive” each time. For the same compound, the Potency entry in test [9], in test [10], in [11], in [12], in test [16] and in test [20] was “inactive” in each case. The outcome in test [13], in test [15] and in [18] was inactive. Further, the max response in [14] is 0.893%; in [17], -2.66%; in test [19], 6% (inactive).
For `Clc1cc(Cl)c(Cl)c(Cl)c1`, the Potency in [1] and in test [2] was > 92 µM (inactive) in each case. The Potency entry in test [3], in test [4], in test [5], in test [6], in [7] and in [8] was “inactive” in each case. The Potency result in [9], in test [10], in test [11], in test [12], in test [16] and in test [20] was “inactive” each time. Further, the outcome in [13], in test [15] and in test [18] was inactive. Further, the max response in test [14] is 0.707%; in test [17], -0.278%; in [19] it was -2.54% (inactive).
Regarding `Oc1cc(Cl)ccc1Cl`, the Potency in test [1] and in test [2] was > 92 µM (inactive) in each case. Also, the Potency entry in test [3], in test [4], in test [6], in test [7], in test [8] and in [9] was “inactive” in each case. Besides, the Potency entry in test [10], in test [11], in [12], in test [16] and in test [20] was “inactive” each time. Moreover, the outcome in test [13], in test [15] and in test [18] was inactive. Besides, the max response in test [14] was -10.2% and -8.32%; in test [17], -4.84% and -5.75%; in test [19], -2.5% (inactive) and -2.48% (inactive).
Turning to `N#CCBr`, the Potency in [1] and in test [2] was > 92 µM (inactive) in each case. The Potency entry in [3], in test [4], in [5], in test [6], in test [7] and in test [8] was “inactive” throughout. Moreover, the Potency result in test [9], in test [10], in [11], in [12] and in test [16] was “inactive” in each case. Moreover, the max response in test [14] is -6.36%; in test [17], 1.14%; in [19], -1.93% (inactive). Besides, the compound was called inactive in [15] and in test [18].
With `O=C(Cl)OCc1ccccc1`, the Potency in test [1] and in test [2] was > 92 µM (inactive) throughout. Also, the Potency entry in [3], in test [4], in [5], in test [6], in [7] and in [8] was “inactive” in each case. The Potency entry in [9], in [10], in [11], in [12] and in test [20] was “inactive” throughout. In addition, the outcome in test [13], in [15] and in test [18] was inactive. Further, the max response in test [14] was -1.31%; in [17] it was -3.27%; in test [19], 4.69% (inactive).
On to `ClCc1ccccc1`, for which the Potency in test [1] and in test [2] was > 92 µM (inactive) in each case. In addition, the Potency result in test [3], in test [4], in test [5], in [6], in test [7] and in [8] was “inactive” in each case. In addition, the Potency result in test [9], in test [10], in test [11], in test [12], in [16] and in [20] was “inactive” in each case. Moreover, the result in test [13], in test [15] and in [18] was inactive. In addition, the max response in [14] was -0.901%; in [17], -2.86%; in [19], -2.08% (inactive).
